Source: PubChem BioAssay AID602143 (Vanderbilt Specialized Chemistry Center, 2011)
A number with no mark means an inactive call. Active and inactive are the calls of the source. Cut-off read from the data, not from the text of the source: active = remaining activity below about 50%; inactive = the rest.

The molecules below were run against Phospholipase D2 (Homo sapiens) (UniProt O14939) (assay: cellular phospholipase D2 activity inhibition – cell-based, HEK293, single concentration (AID 602143;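 note: tested at 200 nM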)). Details: HEK293 cellular PLD2 activity, percent of control; stronger effect = lower value.
Sequence of Phospholipase D2 (Homo sapiens) (O14939 whole entry, looked up): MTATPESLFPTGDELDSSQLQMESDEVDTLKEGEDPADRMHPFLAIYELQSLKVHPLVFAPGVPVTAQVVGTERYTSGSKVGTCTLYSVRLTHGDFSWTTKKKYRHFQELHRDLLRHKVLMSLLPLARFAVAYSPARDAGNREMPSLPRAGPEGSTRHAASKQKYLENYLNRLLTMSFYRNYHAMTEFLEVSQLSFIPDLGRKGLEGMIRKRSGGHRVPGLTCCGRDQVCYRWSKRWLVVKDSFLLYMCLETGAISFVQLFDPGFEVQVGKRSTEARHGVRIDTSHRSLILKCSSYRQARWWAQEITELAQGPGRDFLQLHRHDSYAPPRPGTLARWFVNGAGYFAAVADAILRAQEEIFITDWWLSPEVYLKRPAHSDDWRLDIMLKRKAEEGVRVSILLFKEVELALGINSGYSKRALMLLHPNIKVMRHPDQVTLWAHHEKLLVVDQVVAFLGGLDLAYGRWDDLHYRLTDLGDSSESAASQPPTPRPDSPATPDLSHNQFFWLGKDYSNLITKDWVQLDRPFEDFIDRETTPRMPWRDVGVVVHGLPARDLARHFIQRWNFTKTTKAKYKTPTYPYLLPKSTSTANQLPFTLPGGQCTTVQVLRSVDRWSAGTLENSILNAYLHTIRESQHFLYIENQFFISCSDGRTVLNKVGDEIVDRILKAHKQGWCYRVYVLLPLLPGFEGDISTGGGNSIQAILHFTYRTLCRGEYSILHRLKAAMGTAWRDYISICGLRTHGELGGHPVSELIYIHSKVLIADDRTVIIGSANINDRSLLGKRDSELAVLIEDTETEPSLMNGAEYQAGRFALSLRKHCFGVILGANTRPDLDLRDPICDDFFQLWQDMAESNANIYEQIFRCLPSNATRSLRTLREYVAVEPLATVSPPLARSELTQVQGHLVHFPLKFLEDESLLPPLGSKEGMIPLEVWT
Sequence of Phospholipase D2 (Homo sapiens) (O14939 whole entry, looked up): as above

Structure (SMILES) | remaining activity
C[C@@H](CN1CCC2(CC1)CN(S(C)(=O)=O)c1ccccc12)NC(=O)c1ccc2ccccc2c1 | 115%
O=C(NCCN1CCC(n2c(=O)[nH]c3ccccc32)CC1)c1cc([N+](=O)[O-])cc([N+](=O)[O-])c1 | 102%
C[C@@H](CN1CCC(n2c(=O)[nH]c3cc(-c4ccc(C(F)(F)F)cc4)ccc32)CC1)NC(=O)[C@H]1C[C@@H]1c1ccccc1 | 70.9%
C[C@@H](CN1CCC(n2c(=O)[nH]c3ccccc32)CC1)NC(=O)c1cccnc1 | 97.3%
O=C(NCCN1CCC2(CCc3ccccc32)CC1)c1ccc2ccccc2c1 | 124%
O=C(NCCN1CCC2(CCc3ccccc32)CC1)[C@H]1C[C@@H]1c1ccccc1 | 99.8%
NC1(CN2CCC(n3c(=O)[nH]c4cc(Cl)ccc43)CC2)CCCC1 (tested in a mixture with another compound) | 94.3%
C[C@@H](CN1CCC2(CCc3ccccc32)CC1)NC(=O)c1cnc2ccccc2c1 | 108%
O=C(NCCN1CCC(n2c(=O)[nH]c3ccccc32)CC1)c1ncccn1 | 90.1%
O=C(NCCN1CCC(n2nnc3ccccc32)CC1)C1CC1c1ccccc1 (stereo not given) | 78.1%
O=C(NCCN1CCC(n2c(=O)[nH]c3ccccc32)CC1)c1ccc2cccc3c2c1CC3 | 98%
CS(=O)(=O)N1CC2(CCN(CCNC(=O)c3cnc4ccccc4c3)CC2)c2ccccc21 | 83.7%
O=C(NCCN1CCC(n2c(=O)[nH]c3ccccc32)CC1)C1(c2ccccc2)CCC1 | 86.3%
COc1ccc(S(=O)(=O)NCCN2CCC(n3c(=O)[nH]c4ccccc43)CC2)cc1 | 127%
C[C@@H](CN1CCC(n2c(=O)[nH]c3cc(I)ccc32)CC1)NC(=O)C1CC1c1ccccc1 (stereo not given in full) | 99.2%
O=C(c1ccc2ccccc2c1)N1CCC2(CC1)C(=O)NCN2c1ccccc1 | 75.8%
C[C@@H](CN1CCC(n2c(=O)[nH]c3ccccc32)CC1)NC(=O)c1cc2cc(F)ccc2[nH]1 | 0.758% (active)
C[C@@H](CN1CCC(n2c(=O)[nH]c3ccccc32)CC1)NC(=O)c1ccc[nH]1 | 39.9% (active)

Structure (SMILES) | remaining activity
O=C1c2ccccc2C(=O)N1CCCNc1ccc2ccccc2c1 | 91.8%
O=C(NCCN1CCN(c2ccncc2)CC1)c1ccc2ccccc2c1 | 110%
O=C(NCCN1CCC(n2c(=O)[nH]c3ccccc32)CC1)Nc1cccc(F)c1 | 87.9%
O=c1[nH]c2ccccc2n1C1CCN(CCNS(=O)(=O)c2cccc3cccnc23)CC1 | 112%
Cc1ccc(C(=O)N[C@@H](C)CN2CCC(n3c(=O)[nH]c4ccc(F)cc43)CC2)cc1 | 64%
O=C(NCCN1CCC2(CC1)CNc1ccccc12)C1CC1c1ccccc1 (stereo not given) | 91.2%
O=C(c1ccc(Cl)cc1)N(CCN1CCC(n2c(=O)[nH]c3ccccc32)CC1)C(=O)c1ccc(Cl)cc1 | 94.2%
O=C(NCCN1CCC(n2c(=O)[nH]c3ccccc32)CC1)Nc1ccccc1F | 105%
O=C(NCCN1CCC(C(=O)Nc2ccccc2)CC1)c1ccc2ccccc2c1 | 106%
COc1cccc(N2CCN(CCNC(=O)c3ccc(C(F)(F)F)cc3)CC2)c1 | 98.3%
O=C(NCCN1CCC(n2c(=O)[nH]c3ccccc32)CC1)C1CCCCCCCCCC1 | 81.3%
NCCN1CCC(n2c(=O)[nH]c3cc(Cl)ccc32)CC1 (tested in a mixture with another compound) | 83.1%
O=C(NCCN1CCC(n2c(=O)[nH]c3ccccc32)CC1)N1c2ccccc2Sc2ccccc21 | 111%
C[C@@H](CN1CCC(n2c(=O)[nH]c3cc(I)ccc32)CC1)NC(=O)c1ccc2ccccc2c1 | 101%
C[C@@H](CN1CCC(n2c(=O)[nH]c3ccc(F)cc32)CC1)NC(=O)c1ccc(Cl)cc1 | 68.3%
O=C(N[C@@H](Cc1ccccc1)CN1CCC(n2c(=O)[nH]c3ccccc32)CC1)c1cnc2ccccc2c1 | 60.2%
O=C(NCCN1CCN(c2ccncc2)CC1)c1ccc(F)cc1 | 102%
